# Test results as given in ChEMBL document CHEMBL3988442, “University of Dundee, Small-Polar-MMV Screening Library” (2021).
# Experiments:
# [1] = target: T1, Aspartate--tRNA(Asp/Asn) ligase (Mycobacterium tuberculosis (strain ATCC 25618 / H37Rv)) (UniProt P9WFW3); experiment: Assay for Asp RNA synthetase-1 from Mycobacterium tuberculosis; format: functional; set-up: scale not given: direction of the effect not stated beside the values; settings: 30 µM; further: in the data most compounds retested in dose-response had high values
# T1 sequence (whole entry): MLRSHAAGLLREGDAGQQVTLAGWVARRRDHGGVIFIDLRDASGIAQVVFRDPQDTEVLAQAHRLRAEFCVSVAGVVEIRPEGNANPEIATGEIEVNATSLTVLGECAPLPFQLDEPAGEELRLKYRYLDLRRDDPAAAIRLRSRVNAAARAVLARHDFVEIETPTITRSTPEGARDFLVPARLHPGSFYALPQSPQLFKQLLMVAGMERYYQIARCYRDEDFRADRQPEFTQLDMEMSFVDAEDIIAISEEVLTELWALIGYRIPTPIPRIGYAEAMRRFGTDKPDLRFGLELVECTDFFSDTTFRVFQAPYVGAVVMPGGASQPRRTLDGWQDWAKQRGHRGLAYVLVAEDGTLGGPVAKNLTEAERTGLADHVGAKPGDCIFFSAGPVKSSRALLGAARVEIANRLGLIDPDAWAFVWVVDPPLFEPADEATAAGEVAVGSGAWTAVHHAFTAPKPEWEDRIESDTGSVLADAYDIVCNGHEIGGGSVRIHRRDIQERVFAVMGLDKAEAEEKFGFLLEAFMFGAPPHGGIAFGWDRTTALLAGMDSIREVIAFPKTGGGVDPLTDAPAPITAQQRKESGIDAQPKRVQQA
# [2] = target: Shiga toxin 2 (Escherichia coli O157:H7) (UniProt P09385+P09386); experiment: E. coli 0.157:H7 Shiga Toxin SOP - stx2 screening assay; format: functional; set-up: scale not given: direction of the effect not stated beside the values; settings: 30 µM
Structure (SMILES),Percent Effect [1],Percent Effect [2]
Cc1cnn(CCNCc2ccccc2Oc2cccnc2)c1,10.1%,-15.5%
O=C(Cn1c(=O)nc2n1C(=O)N(c1ccccc1)C2)Nc1ccccc1,-4%,16.3%
CC(C)(C)c1n[nH]c(C2CN(C(=O)CCC3CC3)CCO2)n1 (centres undefined),-3.75%,11.1%
O=C(C1CCCc2[nH]ncc21)N1CCCCCC1 (centres undefined),-0.324%,1.51%
O=C(c1n[nH]c(=O)c2ccccc12)N1CCCCC1c1ccn[nH]1 (centres undefined),-1.09%,17.2%
COc1ccc(CCC(=O)N2CCCC2Cn2cc(C)cn2)cc1F (centres undefined),-1.15%,18.7%
Cn1nc(CNC(=O)c2nc3ccccc3s2)c2c1CCOC2,-0.335%,1.68%
CC(C)(C(=O)NCC1CC1)c1ccccc1F,-1.98%,-2.97%
Cc1nc(N2CCCC2)ncc1-c1cc(O)nc(N2CCCC2)n1,-6.71%,-0.674%
CN(C)C(=O)N1C[C@@H]2COC[C@]2(CNS(C)(=O)=O)C1,-0.382%,-0.0161%
O=C(C1CC1)N1CCCC1C1CCN(Cc2ccccc2)CC1 (centres undefined),-4.34%,-13.2%
COc1ccc(C(C(=O)O)N2CCCN(C3CCCC3)CC2)cc1OC (centres undefined),0.804%,-25.6%
O=C(c1cnccn1)N1CCN(Cc2ccncc2)c2ncccc2C1,0.815%,-1.31%
CCOc1ccc(CC(CNC(=O)c2occc2C)C(N)=O)cc1 (centres undefined),2.25%,23.6%
CN(C)CCN1CCC2(CCN(C(=O)c3ccc(F)cc3)CC2)C1=O,2.84%,-5.38%
Cn1ccnc1COc1ccc(CO)cc1,1.33%,-14.5%
CN(CC(=O)N1CCCC1c1cnn(C)c1)c1ccc(Cl)cn1 (centres undefined),-2.16%,29.7%
